Key:
Details in all cases: concentration: 1 μM,replicates: in singlicate; n = 1
DCAMKL2 = system: T1, DCAMKL2
T1 construct: gene DCLK2

DCAMKL3 = system: T2, DCAMKL3
T2 construct: gene DCLK3

DDR1 = system: DDR1
DDR2 = system: DDR2
DLK = system: T3, DLK
T3 construct: gene MAP3K12

DMPK2 = system: T4, DMPK2
T4 construct: gene CDC42BPG

DMPK = system: DMPK
DRAK1 = system: T5, DRAK1
T5 construct: gene STK17A

DRAK2 = system: T6, DRAK2
T6 construct: gene STK17B

DYRK1A = system: DYRK1A
DYRK1B = system: DYRK1B
DYRK2 = system: DYRK2
EGFR = system: EGFR
EIF2AK1 = system: EIF2AK1
EPHA1 = system: EPHA1
EPHA2 = system: EPHA2
EPHA3 = system: EPHA3
EPHA4 = system: EPHA4
EPHA5 = system: EPHA5
EPHA6 = system: EPHA6
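Also: KINOMEscan kinase panel screen.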

Row | SMILES | %Inh (DCAMKL2) [%] | %Inh (DCAMKL3) [%] | %Inh (DDR1) [%] | %Inh (DDR2) [%] | %Inh (DLK) [%] | %Inh (DMPK2) [%] | %Inh (DMPK) [%] | %Inh (DRAK1) [%] | %Inh (DRAK2) [%] | %Inh (DYRK1A) [%] | %Inh (DYRK1B) [%] | %Inh (DYRK2) [%] | %Inh (EGFR) [%] | %Inh (EIF2AK1) [%] | %Inh (EPHA1) [%] | %Inh (EPHA2) [%] | %Inh (EPHA3) [%] | %Inh (EPHA4) [%] | %Inh (EPHA5) [%] | %Inh (EPHA6) [%]
1 | O=C(Nc1ccc(Oc2ccc3nc(NC(=O)C4CC4)cn3n2)c(F)c1)c1cccn(-c2ccccc2)c1=O | 13 | 29 | 99.1 | 100 | 13 | 0 | 0 | 0 | 0 | 0 | 30 | 0 | 13 | 0 | 51 | 74 | 0 | 26 | 11 | 37
2 | COC(=O)c1cccc(NC(=O)NC2CCN(c3ccnc(Nc4cc(OC)c(OC)c(OC)c4)n3)C2)c1 (centres unmarked) [GSK1379767] | 0 | 0 | 13 | 55 | 61 | 27 | 0 | 0 | 0 | 0 | 15 | 2 | 33 | 0 | 0 | 16 | 15 | 6 | 0 | 0
3 | O=C(NCC1CC1)c1ccc(-c2cc(C(=O)NC3CC3)ccc2F)cc1 [GW810445] | 22 | 0 | 0 | 35 | 12 | 0 | 0 | 0 | 0 | 0 | 24 | 0 | 15 | 0 | 0 | 0 | 10 | 0 | 0 | 0
4 | Cc1cccc(-c2nc(Nc3ccncc3)c3sccc3n2)n1 [GW869641] | 21 | 18 | 55 | 66 | 0 | 98.5 | 18 | 2 | 13 | 20 | 9 | 35 | 16 | 17 | 0 | 0 | 26 | 8 | 23 | 16
5 | CS(=O)c1ccc(-c2coc3ccc(-c4n[nH]c(=O)o4)cc23)cc1 (centres unmarked) | 0 | 0 | 0 | 15 | 0 | 0 | 29 | 61 | 100 | 66 | 68 | 10 | 0 | 3 | 0 | 0 | 0 | 0 | 0 | 0
6 | COc1ccc(Nc2nccc(N3CCC(NC(=O)c4cccc(C#N)c4)C3)n2)cc1 (centres unmarked) [GSK1379730] | 0 | 0 | 0 | 12 | 40 | 0 | 0 | 2 | 0 | 22 | 39 | 0 | 29 | 0 | 27 | 0 | 0 | 0 | 12 | 0
7 | Nc1nccc(-c2ccc3c(N)n[nH]c3c2)n1 [GSK1034945] | 0 | 36 | 0 | 0 | 1 | 2 | 0 | 98.1 | 89 | 99.6 | 75 | 93.1 | 24 | 4 | 11 | 0 | 0 | 0 | 0 | 0
8 | c1ccc(Oc2ccc(Nc3ccnc4ccc(-c5ccccn5)cc34)cc2)cc1 [GW407034] | 0 | 0 | 14 | 0 | 49 | 15 | 0 | 0 | 0 | 24 | 0 | 0 | 82 | 0 | 31 | 13 | 0 | 7 | 90.6 | 2
9 | COc1cc2nccc(Nc3ccc(Oc4ccccc4)cc3)c2cc1OC.Cl [GI261656] | 0 | 1 | 0 | 22 | 34 | 6 | 0 | 0 | 0 | 0 | 18 | 9 | 88 | 0 | 0 | 5 | 0 | 0 | 0 | 0
10 | C[C@@H]1CCN(C(=O)N2CCCC2)C[C@@H]1N(C)c1ncnc2[nH]ccc12 | 0 | 99.8 | 8 | 0 | 8 | 0 | 72 | 23 | 38 | 0 | 0 | 0 | 0 | 23 | 1 | 0 | 0 | 16 | 8 | 20
